Each structure is given as a SMILES string. Results filed as inconclusive are left out. Activity calls are given as the source filed them. How the source made its calls: active means hit-call score of the fitted dose curve at least 0.9, where 1 is the maximum; inconclusive means response in the unintended direction; inactive means score below 0.9.

A short description of the assay: ATG_M_19_TRANS: Attagene TRANS-FACTORIAL HepG2 Assay for M19 Transcription Factor (Internal Marker) (AID 2282974). Conditions: HepG2 Attagene TRANS-FACTORIAL M19 internal marker reporter. The method, then:
ATG_TRANS is a cell-based, multiplexed-readout assay that uses HepG2, a human liver cell line, with measurements taken at 24 hours after chemical dosing in a 24-well plate.ATG_M_19_TRANS is one of 30 assay component(s) measured or calculated from the ATG_TRANS assay. It is designed to make measurements of mRNA induction, a form of inducible reporter, as detected with fluorescence intensity signals by Reverse transcription polymerase chain reaction (RT-PCR) and Capillary electrophoresis technology.Data from the assay component ATG_M_19_TRANS was analyzed into 1 assay endpoint. This assay endpoint, ATG_M_19_TRANS, was analyzed in the positive analysis fitting direction relative to DMSO as the negative control and baseline of activity. Using a type of inducible reporter, measures of mRNA for gain-of-signal activity can be used to understand the background control at the transcription factor-level as they relate to the gene . Furthermore, this assay endpoint can be referred to as a secondary readout, because this assay has produced multiple assay endpoints where this one serves a background control function. To generalize the intended target to other relatable targets, this assay endpoint is annotated to the background measurement intended target family, where the subfamily is internal marker.
Human liver HepG2 cells are transiently transfected with multiple reporter transcription units (MRTUs) in 6-well plates using FuGene 6 reagent (Roche; 3 ml FuGene/1 mg DNA). The MRTU constructs are regulated by a cis-regulating element (promoter). […] A major difference between the CIS and TRANS system is that in CIS activities of endogenous TFs are measured, whereas the TRANS assay evaluates changes in activities of exogenous, chimeric NR-Gal4 proteins. […] At the end of 24 hour incubation, total RNA was isolated using TriZol reagent (Invitrogen). The isolated RNA is then reverse-transcribed using oligo(dT) primer and Mo-MLV reverse transcriptase (Invitrogen) with DNAse I (Ambion) treatment for 30 min. The one-tenth of the produced cDNA was amplified by PCR using Taq DNA polymerase (Invitrogen) and two reporter sequence-specific primers. The PCR products were fluorescently labeled by primer extension with 6-arboxyfluorescein (6-FAM) 5'-labeled reporter sequence-specific primer (2 min at 95 C, 20 s at 68 C and 10 min at 72 C) and these products were digested with 5U of HpaI (New England Biolabs) for 2h at 37 C. The fragments were purified using Qiaquick PCR columns (Qiagen), analyzed on an ABI 3130xL genetic analyzer (Applied Biosystems) with peak positions identified by using a set of X-rhodamine (ROX)-labeled MapMarker1000 molecular weight standards (BioVentures). The raw capillary electrophoresis data was processed using Attagraph software (Attagene).
For the compound `Nc1nc(N)nc(-c2ccccc2)n1`, the outcome was inactive.
Consider `CC(C)c1cccc(C(C)C)c1N`, for which the compound was called inactive.
With `Cc1ccccc1CCO`, the call was inactive.
`Cc1cc(C)c(C=O)c(C)c1`: the compound was classed as inactive.
In the case of `Cc1c(Cl)cccc1Cl`, the compound was called inactive.
`CCCC1CCCC(=O)O1` (stereo not given): the compound was called inactive.
`O=C1c2ccccc2C(=O)c2cc(S(=O)(=O)O)ccc21`: the call was inactive.
For `CCCCOCCOC(=O)COc1ccc(Cl)cc1Cl`, the result was inactive.
In the case of `COCC(=O)O`, the compound was classed as inactive.
For the compound `CCCCC(C=O)CC` (stereo not given), the call was inactive.
Consider `NNS(=O)(=O)c1ccc(Oc2ccc(S(=O)(=O)NN)cc2)cc1`, for which the result was inactive.
To `Clc1cc(Cl)c(Cl)c(Cl)c1Cl` belongs “inactive”; to `C=CCNCC=C`, “inactive”.
In the case of `C=C[Si](OCCOC)(OCCOC)OCCOC`, the compound was classed as inactive.
For the compound `CC(C)c1cc(C(C)C)cc(C(C)C)c1`, the compound was called inactive.
Consider `CO[Si](C)(C)OC`, for which the outcome was inactive.
With `c1ccc2c(c1)[nH]c1ccccc12`, the call was inactive.
With `CC1(C)[C@@H]2CC[C@@]1(C)C(=O)C2`, the outcome was inactive.
The same measure for `CC(C)(C)N`: “inactive”.
Take `C/C=C/C=C/CCCCCCCO`: the result was inactive.
Turning to `COc1cc(O)c(C(=O)c2ccccc2)cc1S(=O)(=O)O`, the call was inactive.
For `C[N+](C)(C)CCCNS(=O)(=O)C(F)(F)C(F)(F)C(F)(F)C(F)(F)C(F)(F)C(F)(F)C(F)(F)C(F)(F)F`, the result was inactive.
Turning to `CCCCCCCC(=O)OCC(COC(=O)CCCCCCC)OC(=O)CCCCCCC`, the call was inactive.
With `Nc1ccc(C(=O)OCCCOC(=O)c2ccc(N)cc2)cc1`, the call was inactive.
Take `CCN(CC)c1cccc(C)c1`: the outcome was inactive.
For `C=CCOC(=O)c1ccc(C(=O)OCC=C)c(C(=O)OCC=C)c1`, the call was inactive.
As for `CC/C=C\C/C=C\C/C=C\CCCCCCCC(=O)OC`, the result was inactive.
Turning to `CC1CCC(C(C)(C)S)C(=O)C1` (stereo not given), the compound was called inactive.
Turning to `Nc1ncnc2nc[nH]c12`, the result was inactive.
For `CC(=O)OCC=C(C)C`, the compound was classed as inactive.
`COC(=O)c1ccccc1C`: the call was inactive.
As for `CCOC(=O)[C@H](O)[C@@H](O)C(=O)OCC`, the outcome was inactive.
On to `CC1(C)CCC[C@]2(C)[C@H]3CC(=O)O[C@]3(C)CC[C@@H]12`, for which the call was inactive.
`Nc1ccc(Cl)c(N)c1`: the compound was called inactive.
To `CCCCCCCCCCCCCC(=O)OC(C)C` belongs “inactive”.
Turning to `C=C(C)OC(C)=O`, the result was inactive.
Take `CCCCC1C(=O)N(c2ccccc2)N(c2ccccc2)C1=O`: the result was inactive.
Take `CC(C)C(=O)OCCOc1ccccc1`: the compound was called inactive.
`O=c1c(O)c(-c2ccc(O)cc2O)oc2cc(O)cc(O)c12`: the result was inactive.
With `CCCCCC(=O)OCC`, the outcome was inactive.

The values are drawn from PubChem BioAssay (EPA / NIEHS).
